Compound activity from PubChem.
TEAD-YAP inh: TEAD-YAP interaction inhibition | 640,000 compounds, 1.4% hits | HEK-TIYL cells, TEAD-Gal4/YAP UAS-luciferase luminescence | inhibition, % at 9.12 µM; in the data active = inhibition above about 32%;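 also: 0% = median of test compound wells and 100% = reference inhibitor wells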
MITF inh: blocks human microphthalmia-associated transcription factor. O75030. AlphaScreen MITF homodimerization, bead proximity signal. inhibition, % at 2.6 µM. 650,000 compounds, 0.91% hits; in the data active = inhibition above about 50%;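 also: 0% = vehicle wells with protein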
FBW7 activator: human FBW7 E3 ligase activation, primary screen; AlphaScreen FBW7–phospho-cyclin E peptide binding, activator screen; 650,000 compounds, 0.13% hits; normalized activity (activation), % at 26.1 µM; in the data active = normalized activity above about 1.9%;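 also: purified mutant Fbw7 with reduced substrate affinity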
GPR151 ag: activators of human GPR151 | 650,000 compounds, 1% hits | PathHunter beta-arrestin GPR151 cells, luminescence | activation, % at 11.2 µM | AID 1508602; in the data active = activation above about 4.9%;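 also: 0% = median of compound wells and 100% = cells with positive control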
An asterisk follows results filed as active. Hits are enriched below; roughly 3.5% of the tested compounds scored in any of these assays.

SMILES	TEAD-YAP inh	MITF inh	FBW7 activator	GPR151 ag
CCN1CCN(C(=O)c2cc3c(=O)[nH]c4ccc(C)cc4c3s2)CC1	37*	18	0	1
CN1CCN(CCNC(=O)CN2N=C(C(C)(C)C)Cn3c(cc4ccccc43)C2=O)CC1	-7	-8	0	0
Cc1cc(C)nc(SCC(=O)NC(C)(C)C)n1	-1	16	0	0
O=C1NN(c2ccccc2)C(=O)/C1=C\c1ccc(-c2ccc([N+](=O)[O-])cc2)o1	-10	5	0	-1
COc1ccc(C2CC(=O)C3=C(C2)NC(C)=C(C(=O)OC(C)C)C3c2ccccc2OC(C)C)cc1 (stereo unspecified)	-7	8	2.4*	0
O=C(CN1CCN(CC(=O)c2ccc(O)c(O)c2)CC1)Nc1ccccc1Cl	7	89*	0	1
O=C1CCCN1CCCNc1nc(-c2ccccc2)nc2c1ncn2-c1ccccc1	33*	2	0	3
c1cc(-n2cnc3c(NCCN4CCOCC4)nc(NCCN4CCOCC4)nc32)cs1	16	4	0	1
c1ccc2[nH]c(CNc3nc(Nc4ccc(N5CCOCC5)cc4)nc4c3ncn4C3CCCCC3)nc2c1	-2	13	0	-1
C[C@H]1NC(=O)[C@H]2CN(Cc3ccccc3Cl)CCN2C1=O	-6	12	0	0
Cc1cc2c(cc1S(=O)(=O)N(C)Cc1ccco1)OCC(=O)N2	4	0	0	1
COc1ccc(NS(=O)(=O)c2ccc(Oc3ccccc3OC)cc2)cc1	33*	7	0	0
O=C(Oc1cccc2cccnc12)N1CCOCC1	-1	11	1	-1
CCCNc1nc(-c2ccc(C(N)=O)cc2)nc2c1ncn2-c1ccsc1	52*	7	0	-1
COC(=O)Cc1c(C)c2ccc(OCC(=O)OC(C)(C)C)c(C)c2oc1=O	10	-14	0	-1
O=C(c1ccccc1)N1CCC(N2CCCCCC2)CC1	10	20	0	-1
O=S(=O)(c1ccc(NC(=S)Nc2ccccc2)cc1)N1CCCCCC1	-1	12	0	-1
CC(=O)c1ccc(NCC(=O)NC(c2ccccc2)c2ccccc2)cc1	2	17	0	0
CCCOc1ccc(-c2nn(-c3ccccc3)cc2/C=c2\sc3nc(-c4ccc(Cl)cc4)nn3c2=O)cc1	12	10	0	0
CN1CCN(c2ncn(-c3ccc(Nc4nccc(-c5cc(C#N)cc(N6CCCC(O)C6)c5)n4)cc3)n2)CC1 (stereo unspecified)	62*	-11	0	1
CCOc1ccc(C2C(C(=O)OC)=C(C)NC3=C2C(=O)CC(c2ccc(OC)c(OC)c2)C3)cc1OC (stereo unspecified)	41*	-1	0	-1
COCCOC(=O)c1[nH]c2c(c1C)C(=O)CC(c1ccco1)C2 (stereo unspecified)	49*	5	0	0
O=C(Nc1ccc2c(c1)Cc1ccccc1-2)c1cc(Br)ccc1Cl	50*	14	0	1
CC(=O)c1ccc(N2CCN(CC(=O)Nc3ncc(C)s3)CC2)cc1	0	12	0	-1
NC(=O)c1ccc(NC(=O)C(F)(F)F)cc1	-5	2	0	0
SMILES	TEAD-YAP inh	MITF inh	FBW7 activator	GPR151 ag
Cc1ccc(OCc2nn3c(-c4ccc(F)cc4)nnc3s2)cc1	-8	-5	0	2
COc1ccc(C(NC(=O)C(C)C)c2ccc3cccnc3c2O)cc1OC (stereo unspecified)	90*	62*	-2	1
Cc1ccc2nc(NC(=O)c3cccc4ccccc34)sc2c1	37*	14	0	1
COc1ccc(-c2nc(NCCc3ccc(O)cc3)c3[nH]cnc3n2)cn1	33*	8	0	2
CCOc1cc(/C=N/N=C2/NC(=O)CS2)ccc1OC(=O)c1ccc(OC)cc1	-14	7	0	1
O=C(N/N=C/c1cc(Br)ccc1F)c1cccs1	-50	-2	0	0
COc1cc(OC)c(OC)cc1CN1CCN(c2ccccc2OC)CC1	6	38	0	0
CCC(=O)N(/C=C1\Sc2ccccc2C1=O)c1ccccc1	-1	18	1	-3
O=C(Cc1ccccc1)OCc1ccc(-c2ccc(Br)cc2)o1	-17	-11	0	-2
CC(=O)Nc1ccc(NC(=O)Cn2cnc3c(cnn3C(C)(C)C)c2=O)cc1	2	18	4.0*	0
NCCC(=O)NC(c1ccc(Cl)cc1)c1nc2ccc(-c3cn[nH]c3)cc2c(=O)[nH]1 (stereo unspecified)	3	7	0	-2
Cn1cc(-c2ccc3cnc(Nc4ccc(-n5cnc(-c6ccccn6)n5)cc4)nc3c2)cn1	96*	-2	0	0
CC(C)c1ccccc1OCC(=O)Nc1nccs1	4	-2	0	-1
COc1ccc(OC)c(NC(=O)c2cnc(N3CCN(c4ccccc4OC)CC3)c3ccccc23)c1	40*	-5	0	-1
O=C(N/N=C/c1cc(Br)ccc1O)c1cccs1	40*	31	0	0
N/C(=N\N=C/c1ccc(O)cc1O)c1ccccn1	84*	20	-1	-5
COc1ccc(-c2c(C#N)c(N)nc3sc(C(=O)c4ccc(Cl)cc4)c(N)c23)cc1	-9	-2	0	-2
N=C1/C(=C/c2ccc(OCc3ccc4c(c3)OCO4)c(Cl)c2)C(=O)N=C2SC=CN12	39*	-5	0	-5
COc1ccc(CCn2c(=S)[nH]c3cc(C(=O)N4CCOCC4)ccc3c2=O)cc1OC	9	-20	0	4
CC(=O)c1ccccc1OCc1ccccc1C	5	7	2.6*	0
COc1c(OC(C)=O)ccc(/C=N/NC(=O)COc2c(C)ccc(C)c2C)c1[N+](=O)[O-]	52*	7	1	2
Cc1ccc(C(=O)C2=C(O)C(=O)N(Cc3cccnc3)C2c2ccc(F)cc2)o1 (stereo unspecified)	-1	7	0	-1
COc1ccccc1C(=O)NC(=S)Nc1ccccc1C(=O)O	22	-4	0	-2
O=C(c1ccc(N2CCCCCC2)c([N+](=O)[O-])c1)N1CCOCC1	-2	7	0	-1
O=C(c1ccccc1F)N1CCN(C2CCCCC2)CC1	0	36	0	3
SMILES	TEAD-YAP inh	MITF inh	FBW7 activator	GPR151 ag
CCOC(=O)CCCCNCc1ccccc1F	2	7	0	1
COC(=O)c1ccccc1NC(=O)CSc1nnc(-c2ccc(OC)cc2)n1-c1ccccc1	-39	1	0	-1
COc1ccc(CCC(=O)N2CCC3(CC2)OCc2ccccc2O3)cc1OC	40*	8	0	-1
CN(C)CCNc1c2c(nc3ncnn13)CCCC2	-1	-2	0	1
CN(C)c1ccc(-c2nc3ccc(N)cc3[nH]2)cc1	78*	21	0	-9
CCC(=O)Nc1ccc(S(=O)(=O)Nc2nnc(CC)s2)cc1	8	8	0	0
COc1ccccc1-n1cc(CN2CCN3C(=O)[C@H](CO)NC(=O)[C@H]3C2)cn1	7	16	0	0
CCOC(=O)c1sc(N2C(=O)C(=O)/C(=C(/O)c3ccc(F)cc3)C2c2cccc(Oc3ccccc3)c2)nc1C (stereo unspecified)	4	11	0	-1
Cc1ccc(Nc2nc(-c3c(C)nc4ncccn34)cs2)cc1	60*	9	0	-1
COc1ccc(C[C@@H]2NC(=O)[C@@H]3C[C@H](NCc4cc5ccccc5s4)CN3C2=O)cc1	-7	6	0	1
COc1ccc2cc3c(N)nn(C(=O)c4ccccc4F)c3nc2c1	55*	4	0	0
